The list shows a part of the results. Values without a mark were called inactive.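 The calls were made as follows: active = fluorescence interference ratio at or below 0.8 quencher or at or above a set limitenhancer; inactive = the rest.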
Assay: compounds quenching or enhancing NS3h-DNA Cy5 signal – biochemical, ChemBridge library, Cy5-DNA-NS3h complex, artefact control for HCV NS3 helicase inhibitor project, confirmation (AID 720489);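 also: ratio of compound fluorescence to mean of negative controls so 1 means no interference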
Settings: Cy5-dT15 DNA/NS3h fluorescence interference counterscreen; at 100 µM

CCOc1cc(C=C2C(=O)NC(=O)NC2=O)cc(Br)c1OCCOc1ccccc1C
fluorescence interference ratio: 0.809
